Holding throughout (experiment): DAPPL (digital affinity profiling via proximity ligation, sequencing); 10 mM Tris-HCl pH 7.5, 50 mM NaCl, 1 mM DTT, 4% glycerol, room temperature, 30 min; GST-TFs on glutathione beads, 16-mer random dsDNA library, 0.1% formaldehyde crosslink after washing; high values mean tight binding
One assay concerns the target T1, FLI1 (Homo sapiens, UniProt Q01543 1-452).
T1 sequence: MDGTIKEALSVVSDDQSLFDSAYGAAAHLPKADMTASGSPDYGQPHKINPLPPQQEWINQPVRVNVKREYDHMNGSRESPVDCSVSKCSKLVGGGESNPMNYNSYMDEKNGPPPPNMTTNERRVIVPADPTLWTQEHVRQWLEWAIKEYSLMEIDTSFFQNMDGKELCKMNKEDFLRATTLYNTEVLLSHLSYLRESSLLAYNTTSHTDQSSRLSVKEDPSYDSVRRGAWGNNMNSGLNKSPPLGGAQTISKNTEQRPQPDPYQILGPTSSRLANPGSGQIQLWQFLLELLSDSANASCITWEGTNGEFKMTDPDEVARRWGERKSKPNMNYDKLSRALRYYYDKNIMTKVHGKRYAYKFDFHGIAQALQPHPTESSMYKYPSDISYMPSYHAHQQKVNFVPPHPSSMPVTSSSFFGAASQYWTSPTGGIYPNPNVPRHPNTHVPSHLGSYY
The following applies: protein: recombinant; tags: N-terminal GST; dsDNA, one strand shown. The essentials:
(§1)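 Binding signal is given per hexamer as its read frequency for a factor divided by its frequency in the tag-only sample. GST-fused human transcription factors were expressed in yeast, captured on glutathione beads, barcoded with DNA and pooled with that sample, then incubated with 200 nmole of a 16-mer random double-stranded DNA library in Tris/NaCl/DTT/glycerol buffer for 30 min at room temperature. The pools were then washed, crosslinked, proximity-ligated, amplified by PCR and sequenced on an Illumina NextSeq500.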

The target in a further assay is T2, ELK1 (Homo sapiens, UniProt P19419 1-428).
T2 sequence: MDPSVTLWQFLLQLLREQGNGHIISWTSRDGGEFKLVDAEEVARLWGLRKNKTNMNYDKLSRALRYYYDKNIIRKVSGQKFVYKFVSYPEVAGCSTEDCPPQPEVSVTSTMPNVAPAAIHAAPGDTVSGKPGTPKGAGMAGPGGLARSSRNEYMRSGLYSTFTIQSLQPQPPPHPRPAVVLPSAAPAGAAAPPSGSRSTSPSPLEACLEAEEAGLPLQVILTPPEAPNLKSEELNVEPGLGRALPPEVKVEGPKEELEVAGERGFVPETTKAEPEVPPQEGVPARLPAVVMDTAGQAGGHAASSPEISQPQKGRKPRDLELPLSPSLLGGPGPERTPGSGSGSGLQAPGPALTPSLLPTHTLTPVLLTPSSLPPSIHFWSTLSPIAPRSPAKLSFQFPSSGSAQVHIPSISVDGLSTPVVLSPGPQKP
Conditions: protein: recombinant; tags: N-terminal GST; dsDNA, one strand shown. In short, it runs like this: as §1

For the next assay, the target named is T3, GABPA (Homo sapiens, UniProt Q06546 1-454).
T3 sequence: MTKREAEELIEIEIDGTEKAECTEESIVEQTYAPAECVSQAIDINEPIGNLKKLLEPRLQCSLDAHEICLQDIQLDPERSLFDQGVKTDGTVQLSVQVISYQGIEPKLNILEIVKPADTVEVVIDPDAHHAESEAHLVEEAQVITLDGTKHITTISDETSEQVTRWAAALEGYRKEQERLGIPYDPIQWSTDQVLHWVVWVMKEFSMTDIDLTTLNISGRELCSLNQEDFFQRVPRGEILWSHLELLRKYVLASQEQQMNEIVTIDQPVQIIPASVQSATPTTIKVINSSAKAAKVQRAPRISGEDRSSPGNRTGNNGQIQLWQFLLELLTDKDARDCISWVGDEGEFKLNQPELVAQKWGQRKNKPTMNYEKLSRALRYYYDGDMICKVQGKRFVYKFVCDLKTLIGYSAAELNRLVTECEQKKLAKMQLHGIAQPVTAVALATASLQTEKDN
Conditions: protein: recombinant; tags: N-terminal GST; dsDNA, one strand shown. The essentials:
as §1

The next assay addresses T4, ERG (Homo sapiens, UniProt P11308 1-479).
T4 sequence: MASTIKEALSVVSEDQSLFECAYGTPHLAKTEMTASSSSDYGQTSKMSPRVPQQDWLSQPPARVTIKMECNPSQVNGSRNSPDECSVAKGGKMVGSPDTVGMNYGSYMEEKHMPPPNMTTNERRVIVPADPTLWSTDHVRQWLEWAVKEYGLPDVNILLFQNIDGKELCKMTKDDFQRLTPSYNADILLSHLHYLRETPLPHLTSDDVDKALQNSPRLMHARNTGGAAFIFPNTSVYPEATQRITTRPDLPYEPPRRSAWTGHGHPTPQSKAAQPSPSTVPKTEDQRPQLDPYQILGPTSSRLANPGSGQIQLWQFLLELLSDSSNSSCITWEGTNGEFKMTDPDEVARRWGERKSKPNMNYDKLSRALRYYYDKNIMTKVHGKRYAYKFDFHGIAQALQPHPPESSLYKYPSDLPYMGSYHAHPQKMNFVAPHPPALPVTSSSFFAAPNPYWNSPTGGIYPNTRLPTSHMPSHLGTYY
Conditions: protein: recombinant; tags: N-terminal GST; dsDNA, one strand shown. The essentials:
as §1

A further assay concerns the target ELF1 (Homo sapiens, UniProt P32519 1-619). Conditions: protein: recombinant; tags: N-terminal GST; dsDNA, one strand shown. The essentials: as §1
The next assay concerns the target T5, EHF (Homo sapiens, UniProt Q9NZC4 1-300).
T5 sequence: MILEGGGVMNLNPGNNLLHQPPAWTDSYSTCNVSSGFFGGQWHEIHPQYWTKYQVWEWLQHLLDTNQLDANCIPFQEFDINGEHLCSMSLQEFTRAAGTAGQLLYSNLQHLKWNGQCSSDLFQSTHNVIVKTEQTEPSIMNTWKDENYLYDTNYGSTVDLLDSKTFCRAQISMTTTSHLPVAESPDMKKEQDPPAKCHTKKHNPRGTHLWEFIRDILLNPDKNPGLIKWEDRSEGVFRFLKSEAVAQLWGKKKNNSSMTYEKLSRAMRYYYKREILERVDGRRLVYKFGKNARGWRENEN
The following applies: protein: recombinant; tags: N-terminal GST; dsDNA, one strand shown. The essentials:
as §1

Another assay concerns the target SPI1 (Homo sapiens, UniProt P17947 1-270). The following applies: protein: recombinant; tags: N-terminal GST; dsDNA, one strand shown. In short, it runs like this: as §1
The next assay addresses SPIB (Homo sapiens, UniProt Q01892 1-262). The following applies: protein: recombinant; tags: N-terminal GST; dsDNA, one strand shown. In short, it runs like this:
as §1

A further assay has as its target T6, ELK3 (Homo sapiens, UniProt P41970 1-407).
T6 sequence: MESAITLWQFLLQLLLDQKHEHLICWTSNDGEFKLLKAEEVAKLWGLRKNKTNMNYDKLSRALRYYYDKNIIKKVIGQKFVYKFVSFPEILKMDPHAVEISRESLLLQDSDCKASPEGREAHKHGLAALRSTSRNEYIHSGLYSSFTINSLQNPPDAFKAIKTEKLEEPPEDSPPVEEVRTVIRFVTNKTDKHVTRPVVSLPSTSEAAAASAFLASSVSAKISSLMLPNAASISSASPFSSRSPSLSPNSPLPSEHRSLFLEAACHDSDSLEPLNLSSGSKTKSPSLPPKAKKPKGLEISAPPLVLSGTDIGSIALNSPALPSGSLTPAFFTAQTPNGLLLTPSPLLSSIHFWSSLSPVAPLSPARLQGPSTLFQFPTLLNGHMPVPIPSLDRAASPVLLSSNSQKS
The following applies: protein: recombinant; tags: N-terminal GST; dsDNA, one strand shown. In short, it runs like this:
as §1

The target of another assay is T7, FEV (Homo sapiens, UniProt Q99581 1-238).
T7 sequence: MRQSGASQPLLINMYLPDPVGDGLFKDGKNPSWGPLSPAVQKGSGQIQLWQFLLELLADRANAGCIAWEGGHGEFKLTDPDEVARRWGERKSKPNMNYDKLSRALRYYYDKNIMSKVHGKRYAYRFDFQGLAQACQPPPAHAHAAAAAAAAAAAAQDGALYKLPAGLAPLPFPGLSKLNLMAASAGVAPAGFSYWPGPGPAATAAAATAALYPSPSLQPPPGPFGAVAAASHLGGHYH
Conditions: protein: recombinant; tags: N-terminal GST; dsDNA, one strand shown. The essentials:
as §1

A further assay deals with ETV5 (Homo sapiens, UniProt P41161 1-510). The following applies: protein: recombinant; tags: N-terminal GST; dsDNA, one strand shown. In short, it runs like this:
as §1

The target of another assay is HSF1 (Homo sapiens, UniProt Q00613 1-529). The following applies: protein: recombinant; tags: N-terminal GST; chain copies: 3; dsDNA, one strand shown. In short, it runs like this:
as §1

A further assay has as its target T8, SPIC (Homo sapiens, UniProt Q8N5J4 1-248).
T8 sequence: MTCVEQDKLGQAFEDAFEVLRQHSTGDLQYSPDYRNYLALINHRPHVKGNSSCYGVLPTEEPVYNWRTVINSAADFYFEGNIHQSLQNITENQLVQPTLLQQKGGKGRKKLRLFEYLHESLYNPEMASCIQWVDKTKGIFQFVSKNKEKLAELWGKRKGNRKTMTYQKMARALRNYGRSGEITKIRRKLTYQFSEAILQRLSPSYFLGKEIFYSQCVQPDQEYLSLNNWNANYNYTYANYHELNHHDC
The following applies: protein: recombinant; tags: N-terminal GST; dsDNA, one strand shown. The essentials:
as §1

The next assay addresses ELF4 (Homo sapiens, UniProt Q99607 1-663). Conditions: protein: recombinant; tags: N-terminal GST; dsDNA, one strand shown. In short, it runs like this: as §1
The target in the next assay is T9, ELK4 (Homo sapiens, UniProt P28324-2 1-405).
T9 sequence: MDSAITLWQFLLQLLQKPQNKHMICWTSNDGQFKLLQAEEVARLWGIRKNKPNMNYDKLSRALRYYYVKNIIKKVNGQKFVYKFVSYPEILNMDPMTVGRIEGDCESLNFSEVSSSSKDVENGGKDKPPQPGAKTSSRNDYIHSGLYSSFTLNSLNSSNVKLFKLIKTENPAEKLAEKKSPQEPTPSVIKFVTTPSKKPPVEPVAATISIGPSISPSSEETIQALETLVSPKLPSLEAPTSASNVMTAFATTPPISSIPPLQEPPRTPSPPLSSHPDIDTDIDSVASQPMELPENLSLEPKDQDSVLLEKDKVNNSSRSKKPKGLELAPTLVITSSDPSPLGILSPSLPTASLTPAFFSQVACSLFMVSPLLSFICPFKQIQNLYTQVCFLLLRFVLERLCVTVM
The following applies: protein: recombinant; tags: N-terminal GST; dsDNA, one strand shown. The essentials:
as §1

The target of a further assay is T10, ETV2 (Homo sapiens, UniProt O00321 1-342).
T10 sequence: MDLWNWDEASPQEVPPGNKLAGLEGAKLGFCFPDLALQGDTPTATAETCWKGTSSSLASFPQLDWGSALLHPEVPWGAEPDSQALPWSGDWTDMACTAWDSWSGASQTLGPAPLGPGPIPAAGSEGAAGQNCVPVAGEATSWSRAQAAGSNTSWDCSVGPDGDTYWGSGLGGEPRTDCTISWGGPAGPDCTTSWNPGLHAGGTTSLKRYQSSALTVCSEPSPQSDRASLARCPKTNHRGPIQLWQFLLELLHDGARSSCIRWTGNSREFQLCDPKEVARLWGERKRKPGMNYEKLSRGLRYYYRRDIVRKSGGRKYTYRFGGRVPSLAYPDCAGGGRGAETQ
The following applies: protein: recombinant; tags: N-terminal GST; dsDNA, one strand shown. The essentials:
as §1

The target of a further assay is T11, ELF3 (Homo sapiens, UniProt P78545 1-371).
T11 sequence: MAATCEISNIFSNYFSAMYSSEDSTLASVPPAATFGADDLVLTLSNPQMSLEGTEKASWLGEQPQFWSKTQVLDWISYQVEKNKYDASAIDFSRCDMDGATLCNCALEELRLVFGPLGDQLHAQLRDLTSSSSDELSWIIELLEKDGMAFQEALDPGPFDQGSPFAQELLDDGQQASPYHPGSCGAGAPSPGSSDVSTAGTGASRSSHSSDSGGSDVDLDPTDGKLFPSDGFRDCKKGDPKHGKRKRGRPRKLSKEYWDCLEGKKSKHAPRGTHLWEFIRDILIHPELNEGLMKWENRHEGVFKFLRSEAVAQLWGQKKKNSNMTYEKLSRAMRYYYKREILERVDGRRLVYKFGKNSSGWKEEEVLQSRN
The following applies: protein: recombinant; tags: N-terminal GST; dsDNA, one strand shown. In short, it runs like this: as §1

A further assay addresses CRX (Homo sapiens, UniProt O43186 1-299). Conditions: protein: recombinant; tags: N-terminal GST; dsDNA, one strand shown. The essentials: as §1
In another assay the target is ETV1 (Homo sapiens, UniProt P50549 1-477). Conditions: protein: recombinant; tags: N-terminal GST; dsDNA, one strand shown. The essentials:
as §1

ELF4, sequence (Q99607 whole entry): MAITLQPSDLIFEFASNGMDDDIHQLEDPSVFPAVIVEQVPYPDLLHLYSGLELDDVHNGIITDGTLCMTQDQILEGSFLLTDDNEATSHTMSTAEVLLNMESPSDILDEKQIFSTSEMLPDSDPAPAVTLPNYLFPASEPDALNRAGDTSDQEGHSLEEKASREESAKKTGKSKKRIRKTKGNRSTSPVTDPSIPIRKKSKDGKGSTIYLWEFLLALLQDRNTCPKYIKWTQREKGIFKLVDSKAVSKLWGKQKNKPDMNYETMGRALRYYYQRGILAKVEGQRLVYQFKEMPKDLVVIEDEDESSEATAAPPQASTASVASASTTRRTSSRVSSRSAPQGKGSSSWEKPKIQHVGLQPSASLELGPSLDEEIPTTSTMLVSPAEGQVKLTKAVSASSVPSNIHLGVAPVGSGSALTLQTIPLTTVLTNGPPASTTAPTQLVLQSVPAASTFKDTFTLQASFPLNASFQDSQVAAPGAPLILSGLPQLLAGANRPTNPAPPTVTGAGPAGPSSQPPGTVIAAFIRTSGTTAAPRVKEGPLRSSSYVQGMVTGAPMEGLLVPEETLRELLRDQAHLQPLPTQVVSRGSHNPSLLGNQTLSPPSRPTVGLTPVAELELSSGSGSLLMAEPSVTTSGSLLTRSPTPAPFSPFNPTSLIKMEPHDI
HSF1, sequence (Q00613 whole entry): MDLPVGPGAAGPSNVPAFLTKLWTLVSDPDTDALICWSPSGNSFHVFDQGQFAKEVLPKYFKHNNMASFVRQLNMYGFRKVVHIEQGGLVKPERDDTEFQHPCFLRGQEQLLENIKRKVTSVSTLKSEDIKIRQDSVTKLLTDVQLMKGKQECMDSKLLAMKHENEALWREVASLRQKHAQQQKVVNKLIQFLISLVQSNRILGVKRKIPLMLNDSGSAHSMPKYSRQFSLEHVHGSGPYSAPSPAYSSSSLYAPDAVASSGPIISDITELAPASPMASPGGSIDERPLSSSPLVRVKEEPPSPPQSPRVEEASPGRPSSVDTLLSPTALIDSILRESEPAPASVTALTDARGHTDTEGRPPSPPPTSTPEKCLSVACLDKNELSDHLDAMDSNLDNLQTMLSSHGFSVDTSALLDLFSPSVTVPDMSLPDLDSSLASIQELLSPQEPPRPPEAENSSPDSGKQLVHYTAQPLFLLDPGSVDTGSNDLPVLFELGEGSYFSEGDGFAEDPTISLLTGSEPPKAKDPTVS
ETV5, sequence (P41161 whole entry): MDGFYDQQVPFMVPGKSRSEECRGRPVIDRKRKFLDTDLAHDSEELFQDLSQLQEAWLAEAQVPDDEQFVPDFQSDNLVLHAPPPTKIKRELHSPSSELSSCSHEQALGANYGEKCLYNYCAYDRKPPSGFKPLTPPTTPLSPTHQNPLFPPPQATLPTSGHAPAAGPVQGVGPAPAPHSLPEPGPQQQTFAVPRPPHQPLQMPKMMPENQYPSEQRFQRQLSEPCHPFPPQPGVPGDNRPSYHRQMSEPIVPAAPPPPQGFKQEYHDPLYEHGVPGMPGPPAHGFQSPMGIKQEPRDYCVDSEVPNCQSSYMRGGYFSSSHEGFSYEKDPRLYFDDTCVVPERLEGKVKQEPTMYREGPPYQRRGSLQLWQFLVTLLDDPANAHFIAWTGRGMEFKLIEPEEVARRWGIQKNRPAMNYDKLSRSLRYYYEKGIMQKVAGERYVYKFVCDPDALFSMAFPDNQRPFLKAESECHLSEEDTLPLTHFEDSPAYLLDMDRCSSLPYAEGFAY
ETV1, sequence (P50549 whole entry): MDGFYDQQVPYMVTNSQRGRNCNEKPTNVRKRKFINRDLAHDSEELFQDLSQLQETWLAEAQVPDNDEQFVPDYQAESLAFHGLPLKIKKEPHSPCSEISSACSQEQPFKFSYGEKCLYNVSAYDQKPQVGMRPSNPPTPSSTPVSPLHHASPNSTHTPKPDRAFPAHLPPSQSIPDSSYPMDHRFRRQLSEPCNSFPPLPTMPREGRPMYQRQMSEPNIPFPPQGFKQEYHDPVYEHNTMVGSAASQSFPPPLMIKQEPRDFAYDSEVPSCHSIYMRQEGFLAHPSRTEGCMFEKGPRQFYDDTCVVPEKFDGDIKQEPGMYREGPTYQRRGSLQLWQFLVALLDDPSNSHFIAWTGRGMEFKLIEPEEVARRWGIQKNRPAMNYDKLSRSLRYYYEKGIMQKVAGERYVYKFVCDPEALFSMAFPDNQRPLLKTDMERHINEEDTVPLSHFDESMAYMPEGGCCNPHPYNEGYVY
SPIB, sequence (Q01892 whole entry): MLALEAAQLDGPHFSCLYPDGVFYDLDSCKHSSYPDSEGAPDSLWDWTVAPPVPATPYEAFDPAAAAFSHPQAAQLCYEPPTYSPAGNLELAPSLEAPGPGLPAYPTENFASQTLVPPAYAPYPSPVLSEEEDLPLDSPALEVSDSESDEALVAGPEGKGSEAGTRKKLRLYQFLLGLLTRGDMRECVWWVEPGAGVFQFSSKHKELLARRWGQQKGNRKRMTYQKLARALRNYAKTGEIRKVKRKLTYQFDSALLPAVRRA
CRX, sequence (O43186 whole entry): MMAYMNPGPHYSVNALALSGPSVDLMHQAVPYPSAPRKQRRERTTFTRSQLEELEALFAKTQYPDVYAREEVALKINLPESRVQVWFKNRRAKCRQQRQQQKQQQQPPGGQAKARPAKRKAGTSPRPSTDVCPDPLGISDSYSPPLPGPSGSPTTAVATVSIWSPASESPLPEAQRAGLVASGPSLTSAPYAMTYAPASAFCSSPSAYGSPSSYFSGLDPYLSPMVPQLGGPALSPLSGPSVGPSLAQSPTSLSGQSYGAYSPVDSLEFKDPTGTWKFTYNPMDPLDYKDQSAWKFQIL
ELF1, sequence (P32519 whole entry): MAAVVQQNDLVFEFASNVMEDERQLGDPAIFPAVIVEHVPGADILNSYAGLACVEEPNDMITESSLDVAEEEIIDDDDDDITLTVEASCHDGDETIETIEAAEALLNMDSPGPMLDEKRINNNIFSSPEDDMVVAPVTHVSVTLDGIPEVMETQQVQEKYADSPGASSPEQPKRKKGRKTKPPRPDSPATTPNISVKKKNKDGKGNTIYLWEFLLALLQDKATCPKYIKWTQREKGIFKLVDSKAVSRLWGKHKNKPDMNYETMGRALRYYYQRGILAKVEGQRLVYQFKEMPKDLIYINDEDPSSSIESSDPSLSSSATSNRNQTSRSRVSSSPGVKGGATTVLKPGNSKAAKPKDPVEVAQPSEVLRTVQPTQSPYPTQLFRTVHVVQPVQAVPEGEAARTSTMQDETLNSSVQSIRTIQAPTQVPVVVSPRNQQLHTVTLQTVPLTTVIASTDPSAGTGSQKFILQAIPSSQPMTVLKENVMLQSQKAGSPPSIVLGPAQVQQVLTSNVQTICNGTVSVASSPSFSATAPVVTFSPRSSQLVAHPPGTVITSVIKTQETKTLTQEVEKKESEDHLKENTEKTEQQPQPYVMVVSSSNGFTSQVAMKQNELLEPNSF

Take AACTTC: the binding signal was 2.4 fold enrichment (6-mer frequency, TF over GST control) with FLI1; 2.53 fold enrichment (6-mer frequency, TF over GST control) in the assay with ELK1; 2.41 fold enrichment (6-mer frequency, TF over GST control) with GABPA; 2.73 fold enrichment (6-mer frequency, TF over GST control) with ERG; 2.47 fold enrichment (6-mer frequency, TF over GST control) with ELF1; 2.5 fold enrichment (6-mer frequency, TF over GST control) with EHF. The binding signal with SPI1 was 3.04 fold enrichment (6-mer frequency, TF over GST control); in the assay with SPIB, 2.77 fold enrichment (6-mer frequency, TF over GST control); with ELK3, 2.72 fold enrichment (6-mer frequency, TF over GST control); in the assay with FEV, 3.12 fold enrichment (6-mer frequency, TF over GST control); in the assay with ETV5, 2.71 fold enrichment (6-mer frequency, TF over GST control); in the assay with HSF1, 2.02 fold enrichment (6-mer frequency, TF over GST control). In addition, the binding signal with SPIC was 2.83 fold enrichment (6-mer frequency, TF over GST control); with ELF4, 2.44 fold enrichment (6-mer frequency, TF over GST control); in the assay with ELK4 it was 2.34 fold enrichment (6-mer frequency, TF over GST control); in the assay with ETV2, 2.52 fold enrichment (6-mer frequency, TF over GST control); in the assay with ELF3, 2.39 fold enrichment (6-mer frequency, TF over GST control); in the assay with CRX, 1.45 fold enrichment (6-mer frequency, TF over GST control). Besides, the binding signal with ETV1 was 2.6 fold enrichment (6-mer frequency, TF over GST control).

The values above are taken from paper PMC7862700, “An all-to-all approach to the identification of sequence-specific readers for epigenetic DNA modifications on cytosine”.
